The record followed here is PubChem BioAssay (NCI).

This is part of a sample that, as a whole, favours compounds with a hit. Of some 83,000 tested, about 20% had one in any assay.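 Assay: single dose, 48 h. Readout: percent growth (0 = no net growth; negative = cell death). Active: <10.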 A number with no mark means an inactive call. Active and inactive are the calls of the source.

The test system of this assay is HL-60(TB) leukemia. As to the kind of experiment: NCI-60 one-dose screen, 48 h (100 = growth as untreated, 0 = no growth, -100 = all killed). The settings on record: 10 µM unless noted.
On to `CC(=O)c1nn(-c2ccc(C)cc2)cc1C(=O)c1cc2c(ccc3ccccc32)oc1=O`, for which the growth was 104%.
Regarding `Cc1nn2c(/C=C3/C(=O)Nc4ccc(Cl)cc43)c(-c3ccccc3)nc2s1`, the growth was 81.5%.
`O=C(Nc1ccccc1O)c1ccc(CNC(=O)c2ccsc2Nc2ccnc(C(F)(F)F)c2)cc1`: the growth was 7.44% (active).
In the case of `C1=C(c2ccccc2)C(c2ccc(OCCN3CCCCC3)cc2)Oc2ccccc21` (configuration not stated), the growth is 62.7%.
Turning to `COC(=O)c1c(C)nc(Nc2nc3ccccc3s2)nc1-c1ccc(Cl)cc1Cl`, the growth was 96.3%.
With `COc1nc2c(cc1S(=O)(=O)c1ccccc1)CCc1c-2cnn1-c1ccc(Cl)cc1`, the growth was 90.5%.
For the compound `CCC(OC(=O)CC(C)C)c1ccccc1` (configuration not stated), the growth is 102%.
Turning to `CCN(CC)CCOc1ccc(C(=O)/C=C\c2ccc(Cl)cc2Cl)cc1`, the growth was -29.2% (active).
For `C#CCNC(=O)CC[C@@H](C)[C@H]1CC[C@H]2[C@@H]3CC[C@@H]4CC(=O)CC[C@]4(C)[C@H]3CC[C@]12C`, the growth is -30% [100 µM] (active).
As to `O=C(CCl)Nc1ccc2c(Nc3cc(O)ccc3Cl)ncnc2c1`, the growth was -53.2% (active).
`N=c1nc(N2CCCCC2)cc(N)n1O`: the growth was 92.4%.
In the case of `CCCCCCCCCc1cc(CN2CCCCC2)c(O)c(CN2CCCCC2)c1`, the growth is 60.7%.
For `Oc1c(CN2CCN(c3ccccc3F)CC2)cc(Br)c2cccnc12`, the growth is -34.4% (active).
As for `COc1ccc(C2=NN(C(=O)COc3ccc(Cl)cc3)C(O)(c3cc(F)c(Cl)cc3Cl)C2)cc1` (configuration not stated), the growth was 95%.
On to `Nc1ccc(N=Nc2ccccc2)cc1[N+](=O)[O-]`, for which the growth is 97.1%.
In the case of `N/C(=N\N=C\c1cc2ccccc2[nH]1)N/N=C/c1cc2ccccc2[nH]1`, the growth is 101%.
Turning to `CC(=O)N[C@H](C(=O)N[C@@H](CCCNC(=N)N)C(=O)N[C@@H](CCCCN)C(=O)N[C@@H](CCCNC(=N)N)C(=O)NC(C(=O)N[C@@H](CC(C)C)C(=O)N[C@@H](CCCNC(=N)N)C(=O)N[C@@]1(C)CCC/C=C\CCC[C@@](C)(C(=O)N[C@@H](CCCNC(=N)N)C(=O)N[C@@H](CCC(=O)O)C(=O)N[C@@H](CC(C)C)C(=O)N[C@H](C(=O)N[C@@H](CCC(=O)O)C(N)=O)C(C)C)NC(=O)[C@H](CCC(N)=O)NC(=O)[C@H](CC(C)C)NC(=O)[C@H](CC(C)C)NC1=O)[C@@H](C)O)C(C)C` (some centres not stated), the growth is -41% (active).
On to `Cc1nn2c(-c3nc4ccc(Cl)cc4[nH]3)c(-c3ccc(F)cc3)nc2s1`, for which the growth is 117%.
As for `O=C(/C=C/c1ccco1)c1cccc(Nc2nc(Nc3ccccc3)nc(Nc3ccccc3)n2)c1`, the figure is 91.1%.
Take `CN(C)c1ncc(-c2ccc(C(F)(F)F)cc2)c(NC2CCCCCC2)n1`: the growth was 39.8%.
On to `COc1ccc(-c2cc(-c3cc(-c4ccc(OC)cc4)nc(N)n3)nc(N)n2)cc1`, for which the growth is 83.6%.
As for `COc1cc(C2=NN(c3ccc(S(N)(=O)=O)cc3)C(c3ccc(Cl)cc3)C2)cc(OC)c1OC` (configuration not stated), the figure is -25.8% (active); as for `CCCCCCCc1n(Cc2ccc3ccccc3c2)c2ccccc2[n+]1Cc1ccc2ccccc2c1`, -63.7% (active).
As for `O=C(Nc1ccc(Br)cc1)Nc1cccc(Br)c1`, the figure is 5.54% (active); as for `Cc1ccc2c(-c3nnc(N)s3)cc(=O)oc2c1C`, 100%.
For the compound `CCn1c(CSc2nc3ccccc3c(=O)n2CCc2ccccc2)n[nH]c1=S`, the growth was 90.9%.
Take `COc1ccc(C(OCC2OC(n3ccc(NC(=O)c4ccccc4)nc3=O)C(O)C2O)(c2ccccc2)c2ccccc2)cc1` (configuration not stated): the growth was 22.9%.
